In the library only some 19% were active in any assay of this set; here they are far more common.
IL1B secr inh – inhibitors of inflammasome signaling (IL-1 beta secretion). THP-1 LPS/ATP IL-1B secretion, AlphaLISA, 16 h; stronger effect = lower value. activity change, % at 57.5 µM. 4.7% of 360,000 active; in the data active = activity change below about -50%; inconclusive = mostly about -30% to -49%
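Secreted IL-1B measured by AlphaLISA bead assay after 16 h compound exposure of THP-1 cells; compounds (final up to 57.5 uM) added 1 h before LPS (250 ng/mL) and ATP (1.25 mM) stimulation; lower signal means less secretion.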
HT1080-NT tox – kills 2HG-producing HT-1080-NT fibrosarcoma cells. HT-1080-NT fibrosarcoma viability, CellTiter-Glo ATP luminescence, 48 h. Potency, µM (doses to about 46.1 µM), for inactives: top-dose activity, negative = less viability, actives largely listed as cytotoxic. 1.6% of 360,000 active. AID 686970;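 note: NT is the 2HG producing partner of a matched IDH1 knockdown line; potency is the fitted concentration of half-maximal effect; 0% = DMSO-treated cells and -100% = media-only wells without cells; nearly all actives have a fitted effect of over 55% in size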
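HT-1080-NT fibrosarcoma cells (2HG-overproducing), 750 cells/well in RPMI with 5% FBS, dosed after 2 h and incubated 48 h at 37C. CellTiter-Glo luminescence normalized to DMSO and no-cell wells; concentration-response curves fitted and classed.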
DT40 TDP1 CPT – DT40-hTDP1 cell growth loss with CPT | chicken DT40 Tdp1-/-;hTDP1 cells + 20 nM CPT, ATP luminescence, 48 h | Potency, µM (top dose mostly 46.2 µM), for inactives: at the highest dose activity change, negative = growth inhibition, hits mostly inhibitors | 12% of 420,000 active; note: potency is the fitted concentration of half-maximal effect; nearly all actives have a fitted effect of over 55% in size
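Cell growth measured by CellTiter-Glo luminescence after a minimum 48 h, 37 C compound exposure with 20 nM CPT in Tdp1-knockout DT40 cells stably expressing hTDP1, seeded 400/well; qHTS titration format.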
DT40 TDP1 no CPT – qHTS for Inhibitors of human tyrosyl-DNA phosphodiesterase 1 (TDP1): qHTS in cells in absence of CPT | Potency, µM (highest dose often 46.2 µM), for inactives: top-dose activity change, negative = growth inhibition, hits mostly inhibitors | DT40 Tdp1-/- hTDP1 cells, no CPT, ATP luminescence, 48 h | 15% of 420,000 active; note: potency is the fitted concentration of half-maximal effect; nearly all actives have a fitted effect of over 55% in size
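Luminescent ATP content (CellTiter-Glo) served as the growth readout. Knockout chicken DT40 cells expressing human TDP1 were exposed to compounds without camptothecin for a minimum 48 hr at 37 °C.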
HT1080 IDH1KD tx – kills HT-1080 cells with IDH1 knockdown. HT-1080 IDH1 knockdown viability, ATP luminescence, 48 h. Potency, µM (series often up to 46.1 µM), without a hit: top-dose activity, negative = toxicity, usual class: cytotoxic. 2% of 360,000 active;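 note: potency is the fitted concentration of half-maximal effect; 0% = DMSO wells and -100% = cell-free medium wells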
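Viability of IDH1-knockdown HT-1080 fibrosarcoma cells was assessed by CellTiter-Glo after 48 h at 37 °C with titrated compound; concentration-effect curves were classified by fit quality and response size.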
* hit, by the source's call; ? = inconclusive; . = no result shown; ! = not confirmed by another sample; [ ] = remark or other dose. Unless noted, calls come from the whole dose curve; as a rule, active = well fitted curve in the direction sought with a large enough effect; inconclusive = small, poorly fitted or top-dose-only effect, or another doubt; inactive = no such curve, though single readings can be large; an effect the other way counts as inactive or inconclusive. Unless noted, % is set by controls: 0 for no effect and ±100 for the full control effect.

SMILES	IL1B secr inh	HT1080-NT tox	DT40 TDP1 CPT	DT40 TDP1 no CPT	HT1080 IDH1KD tx
Nc1ncnc2c1ncn2[C@@H]1O[C@H](C(=O)Nc2ccc(C(=O)N3CCCCC3)cc2)[C@@H](O)[C@H]1O	1	4%	3%	6%	12%
Cc1ccccc1-c1nc(Cc2ccccc2)no1	-6	15%	-2%	?	16%
CC(C)S(=O)(=O)N1CCCC(c2cc(C(=O)NCc3ccccc3)no2)C1 (stereo unspecified)	-14	18%	-3%	-11%	9%
CCOc1ccc(C(=O)Nc2ccc3nc(N(CC)CC)cc(C)c3c2)cc1	.	.	18µM*	?	.
c1csc(CNc2ncnc3sccc23)c1	-8	-9%	5.2µM*	5.2µM*	26µM*
CCCCC1S/C(=N/N=C/c2ccco2)NC1=O (stereo unspecified)	3	21%	16µM*	?	12%
CC(=O)Nc1ccc2c3c(cccc13)CC2	0	-5%	-46%	-20%	-5%
COc1ccc(Nc2nc(NC(C)(C)C)nc(N3CCOCC3)n2)c(OC)c1	-16	-17%	21µM*	?	-29%
C/C=C/c1cccc(-c2nc(C(=O)N3CCCCC3)cc3c2[C@@H](CCO)N(C(=O)NC(C)C)C3)c1	-21	13%	-3%	-7%	16%
C=CCn1cccc(/C=C/C(=O)c2ccc(C(C)(C)C)cc2)c1=S	-107*	?	7.3µM*	7.3µM*	-19%
COc1ccc(Nc2ncc3c(n2)CCN(Cc2ccc(Br)s2)C3)c(OC)c1	.	.	21µM*	13µM*	.
CCCc1nc(SCC(=O)NC2CCCC2)c2ccccc2n1	-58*	-14%	?	?	-1%
CCCN(CCC)CC(O)Cn1cc(/C=C/C(=O)c2cccs2)c2ccccc21 (stereo unspecified)	-104*	-7%	18µM*	?	-1%
Cc1cc2c(cc1C)N(C(=O)CSc1nncn1C)C(C)(C)c1ssc(=S)c1-2	?	?	29µM*	?	-13%[9.24 µM]
CC(C)Cc1nc2cc(NS(=O)(=O)N(C)C)cc(C(=O)N3CCOCC3)c2n1C	.	.	8%[9.04 µM]	3%	.
Cc1cc(NC(=O)c2cc3cccc([N+](=O)[O-])c3[nH]2)ccc1F	-20	?	?	21µM*	-28%
C[C@@H]1CN([C@H](C)CO)C(=O)Cc2cc(NC(=O)CCC(F)(F)F)ccc2O[C@@H]1CN(C)C(=O)Nc1ccccc1	12	4%	7%	-2%	9%
CCCS(=O)(=O)Nc1cc(-c2cn3ccc(C)cc3n2)ccc1C	.	.	-7%	?	.
C=CCN(c1ccccc1)S(=O)(=O)c1cccc(C(=O)Nc2ccncc2)c1	?	?	23µM*	21µM*	-16%
COC(=O)c1cccc(NC(=S)NCCC2=CCCCC2)c1	23	-24%	12µM*	10µM*	21µM*
CN(Cc1ccc(F)cc1)C(=O)c1cccc(NS(=O)(=O)c2ccccc2)c1	6	-11%	-12%	2%	-12%
COc1ccc(/C=N/NC(=O)c2ccc(Br)cc2)cc1CN1CCOCC1	-4	0%	14%	-14%	14%
COc1cccc(-c2cnc3c(NC=O)cc(-c4ccc(OC)cc4OC)cn23)c1	47	?	0.015µM*	0.021µM*	?
Cc1ccc2c(c1)c(N=O)c(O)n2Cc1ccc(Cl)cc1	-73*	-13%	-21%	-16%	2%
COc1ccc(CN(C)C(=S)Nc2ccc(Cl)cc2)cc1	0	-5%	-17%	-10%	-2%
SMILES	IL1B secr inh	HT1080-NT tox	DT40 TDP1 CPT	DT40 TDP1 no CPT	HT1080 IDH1KD tx
Cc1ccc2occ(CC(=O)Nc3ccc(Cl)c(C(F)(F)F)c3)c2c1	.	.	21µM*	16µM*	.
CCNc1ncc2nc(-c3ccc(F)cc3)c(=O)n(-c3ccccc3)c2n1	.	.	4%	-1%	.
CC(=O)Nc1cccc(-c2csc(Nc3ccccn3)n2)c1	-13	?	?	?	-25%
Cc1cc(C)c(C(=O)COC(=O)c2cc([N+](=O)[O-])ccc2N2CCOCC2)cc1C	0	9%	?	18µM*	7%
COc1ccc2c(c1)C(=NNc1ccc(C(=O)O)cc1)c1cc(OC)ccc1-2	-3	-10%	?	23µM*	-19%
CCOC(=O)C1=C(C)N(C)C(=O)NC1c1cccc([N+](=O)[O-])c1 (stereo unspecified)	-3	12%	-29%	0%	-1%
COC(=O)[C@H](Cc1ccccc1)NC(=O)N1CCN(Cc2ccccc2)CC1	-13	0%	?	26µM*	?
COCCN(Cc1cc2cc(C)c(C)cc2nc1Cl)C(=O)Nc1ccccc1	4	-16%	?	?	-1%
O=c1c(-c2cccnc2)nc2ccccc2n1C(c1ccccn1)c1nc2ccccc2[nH]1 (stereo unspecified)	?	-14%	?	-28%	-3%
O=C(CN1C(=O)NC2(CCCC2)C1=O)N1CCN(c2cccc(C(F)(F)F)c2)CC1	-3	-1%	?	21µM*	-5%
COc1cc(-c2nnc(-c3cc(OC)c(OC)c(OC)c3)o2)cc(OC)c1OC	-2	4%	1.8µM*	2.1µM*	-12%[9.24 µM]
COc1cc(N2CN=c3s/c(=C\c4ccccn4)c(=O)n3C2)cc(OC)c1OC	-18	5%	-5%	-26%	1%
Cc1sc(NC(=O)CN(Cc2ccc(F)cc2)C(=O)C(C)(C)C)c(C(N)=O)c1C	25	-1%	13µM*	8.2µM*	-10%
COc1ccc(CN2CCOCCOCCOCC2)cc1	12	11%	11%	2%	12%
O=C(Nc1ccc(Cl)cc1F)c1cc(S(=O)(=O)N2CCCCC2)ccc1F	7	1%	26%	-8%	4%
O=C(Nc1c(C(=O)O)[nH]c2ccc(F)cc12)c1cccc(C(F)(F)F)c1	-6	-14%	1%	-3%	-23%
COc1ccc(N2CCN(C(=O)c3oc4ccccc4c3C)CC2)cc1	13	-9%	-22%	?	-4%
O=C(CCl)Nc1c(C(=O)Nc2ccc3c(c2)OCCO3)oc2ccccc12	-99*	?	5.2µM*	10µM*	?
Cc1c(C(=O)Nc2c(F)cccc2F)sc2ncn(CC(=O)N3CCCCC3)c(=O)c12	20	13%	-9%	7%	-1%
Cc1cc(C(=O)CCl)c(C)n1CCc1ccc(Cl)cc1	-96*	15µM*	-99%	3.7µM*	8.2µM*
OC(c1cc(C(F)(F)F)nc2c(Cl)cc(Cl)cc12)C1CCCCN1 (stereo unspecified)	-89*	?	18µM*	?	?
COc1cccc(NC(=O)N(C)C[C@H]2OCc3cn(nn3)CCCC(=O)N([C@@H](C)CO)C[C@@H]2C)c1	0	-3%	0%	-5%	3%
CCC(CC)C(C(=O)NCc1ccccc1)N1CCN(CCN2CCOCC2)CC1 (stereo unspecified)	-13	-13%	-10%	2%	-7%
Cc1ccc(-c2cc3ncc(C(=O)c4cc([N+](=O)[O-])ccc4O)cn3n2)cc1	.	.	?	2.3µM*	.

Assay outcomes (PubChem)
